The values below come from article PMC10726135, “HNF4α isoforms regulate the circadian balance between carbohydrate and lipid metabolism in the liver”.

Whole data set: some 18,000 sequences, median “log2 normalized intensity” near 0.36, cut for the highest 2% near 7.3. The list comes from a sample in which the highest values are over-represented; it also holds similar and randomly drawn sequences.

In the test the target is T1, HNF4alpha8 (COS-7 nuclear extract) (Homo sapiens, UniProt P41235-5 1-452).
T1 sequence: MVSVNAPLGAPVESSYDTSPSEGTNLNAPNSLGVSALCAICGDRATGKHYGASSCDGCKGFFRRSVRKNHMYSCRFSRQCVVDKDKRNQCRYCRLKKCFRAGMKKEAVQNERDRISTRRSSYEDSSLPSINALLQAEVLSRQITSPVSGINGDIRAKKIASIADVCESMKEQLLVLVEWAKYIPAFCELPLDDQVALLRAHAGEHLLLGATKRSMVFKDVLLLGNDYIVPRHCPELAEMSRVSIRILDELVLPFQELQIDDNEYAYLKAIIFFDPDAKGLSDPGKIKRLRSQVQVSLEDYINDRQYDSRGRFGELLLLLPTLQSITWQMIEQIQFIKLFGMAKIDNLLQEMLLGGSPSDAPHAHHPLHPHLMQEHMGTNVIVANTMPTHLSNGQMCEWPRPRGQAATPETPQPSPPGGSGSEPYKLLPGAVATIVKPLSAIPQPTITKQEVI
Nature of the test: protein-binding microarray; COS-7 nuclear extract on double-stranded Agilent 4x180k PBM; binding buffer, salt, pH and temperature not given in the material; high values mean tight binding. The settings on record: chain copies: 2; label: 3' end of strand 1 on the slide; dsDNA, one strand shown. An outline of the steps:
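Nuclear extracts from COS-7 cells expressing a transiently transfected human HNF4α isoform were put on a custom Agilent SurePrint G3 4x180k array carrying ~44,000 double-stranded ~60-nt test sequences in quadruplicate. Imaging used an Agilent G2565CA scanner at 2-µm resolution. Binding signal is the background-corrected, normalized gProcessedSignal from Agilent software.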
In the case of “CCCTTTAGTGCCTGGATCTTGGAACAGGTCGCCTAGGGAGATTAGAGTATCGGTCGA”, the binding signal came to 1.97 log2 normalized intensity.

Turning to “AGTGGAATGTGCCCTTTGACCTCTCTCTCCGCCTAGGGAGATTAGAGTATCGGTCGA”, the binding signal amounted to 8.33 log2 normalized intensity.

Turning to “TCTTTGCCCTCTTGGTATCAGCTTTGAGACGCCTAGGGAGATTAGAGTATCGGTCGA”, the binding signal amounted to 1.91 log2 normalized intensity.

Regarding “TCTTTCAGTGTTGACCTTTGAACATTTCTTGCCTAGGGAGATTAGAGTATCGGTCGA”, the binding signal is 8.97 log2 normalized intensity.

“AGACTCAGCATGTCTTCTGACCTTTGGCAAGCCTAGGGAGATTAGAGTATCGGTCGA”: the binding signal was 6.98 log2 normalized intensity.

As for “AGGAGATGTGGTGGACTTTAACGACCTTTGGCCTAGGGAGATTAGAGTATCGGTCGA”, the binding signal worked out at 5.28 log2 normalized intensity.

With “GAATTCCATCCCAGGTCCACAGTGCACATTGCCTAGGGAGATTAGAGTATCGGTCGA”, the binding signal came to 2.26 log2 normalized intensity.

On to “AGGGAATTTCTAGGTTTGATCTTTGCCCTAGCCTAGGGAGATTAGAGTATCGGTCGA”, for which the binding signal is 7.66 log2 normalized intensity.

For the sequence “GTCTCTCAGGCACAGCTCGACCTTTGACCTGCCTAGGGAGATTAGAGTATCGGTCGA”, the binding signal is 10 log2 normalized intensity.

For “GCTGATGCAGAGGGTGCAAAGTTTTTAAAGGCCTAGGGAGATTAGAGTATCGGTCGA”, the binding signal is 1.28 log2 normalized intensity.

In the case of “ATCTGACCTTTGGTTAACTTCTTAACTTGGGCCTAGGGAGATTAGAGTATCGGTCGA”, the binding signal amounted to 3.5 log2 normalized intensity.

Turning to “AACCTTTGCCCCAGCTGTCACCCAGCCAGAGCCTAGGGAGATTAGAGTATCGGTCGA”, the binding signal is 4.16 log2 normalized intensity.

Turning to “AAACTTCCACTAACTTGAGTGTGCACCCTGGCCTAGGGAGATTAGAGTATCGGTCGA”, the binding signal worked out at 1.93 log2 normalized intensity.

“TTCAGGCAGGAATGCTGAACAATTGATTTAGCCTAGGGAGATTAGAGTATCGGTCGA”: the binding signal is -0.858 log2 normalized intensity.

In the case of “AGACTGGTTTGCACAGGTTACACAGTATGTGCCTAGGGAGATTAGAGTATCGGTCGA”, the binding signal was determined as -0.754 log2 normalized intensity.

Regarding “AGCAGCCTCAGTGGCTCACAAATGGAGTTTGCCTAGGGAGATTAGAGTATCGGTCGA”, the binding signal came out at 1.92 log2 normalized intensity.

As to “ACTAAAGGTTAAACATGTACTCTGTACTCCGCCTAGGGAGATTAGAGTATCGGTCGA”, the binding signal was 3.43 log2 normalized intensity.

On to “TGTGTCAAAGGTCACTTAGTCCCTAAGTCTGCCTAGGGAGATTAGAGTATCGGTCGA”, for which the binding signal is 5.26 log2 normalized intensity.

Turning to “GGTGGGCTGCTCCCAGTGCCCTTTGAACTCGCCTAGGGAGATTAGAGTATCGGTCGA”, the binding signal was determined as 8.91 log2 normalized intensity.

For “TACTGGGGATGGACTTTGGCCCTCAGCCCAGCCTAGGGAGATTAGAGTATCGGTCGA”, the binding signal worked out at 9.48 log2 normalized intensity.

Consider “TTATCTTGATGGTTAAAGTCCAATCTTCTGGCCTAGGGAGATTAGAGTATCGGTCGA”, for which the binding signal was 4.82 log2 normalized intensity.

On to “TTAGCTTCCTCCCTTGGAATGTGACCTTAGGCCTAGGGAGATTAGAGTATCGGTCGA”, for which the binding signal stood at 5.27 log2 normalized intensity.

Regarding “GTGCTCCCTCCCCCTGCATGAACCTTTGCTGCCTAGGGAGATTAGAGTATCGGTCGA”, the binding signal worked out at 3.72 log2 normalized intensity.

Turning to “TTGAAAGTTTGGTGGACTTTGGCCGTGAAGGCCTAGGGAGATTAGAGTATCGGTCGA”, the binding signal was determined as 7.64 log2 normalized intensity.

Turning to “AATCGACCTTTAGCACCGTAAGAGAGTATTGCCTAGGGAGATTAGAGTATCGGTCGA”, the binding signal was 4.63 log2 normalized intensity.

Regarding “TTCACCTTTCGCCCTTTGTCCTATGACTCTGCCTAGGGAGATTAGAGTATCGGTCGA”, the binding signal is 5.44 log2 normalized intensity.

As for “AGCCCTTATATCCACATGGGTCCAAAGTTCGCCTAGGGAGATTAGAGTATCGGTCGA”, the binding signal was determined as 9.47 log2 normalized intensity.

Take “CCATTTATAAGAAACTGCTCCTGCTTGGGAGCCTAGGGAGATTAGAGTATCGGTCGA”: the binding signal amounted to -0.881 log2 normalized intensity.

For the sequence “AACTGTACTTTGGACTGGGGACCTGGTCTGGCCTAGGGAGATTAGAGTATCGGTCGA”, the binding signal was determined as 4.79 log2 normalized intensity.

On to “GAATGACTTTGGGGAAATGACCTTTGTCCAGCCTAGGGAGATTAGAGTATCGGTCGA”, for which the binding signal stood at 9.48 log2 normalized intensity.

In the case of “ATTGTGATTCCTGTGATACCTTCTTTGCCTGCCTAGGGAGATTAGAGTATCGGTCGA”, the binding signal was determined as 0.781 log2 normalized intensity.

Consider “ATGTGCCCTTTGTACCTGGGGCAAACATCAGCCTAGGGAGATTAGAGTATCGGTCGA”, for which the binding signal was determined as 5.3 log2 normalized intensity.

Turning to “TTGGACTTTGTACATTCCAAATACGATAATGCCTAGGGAGATTAGAGTATCGGTCGA”, the binding signal was determined as 5.9 log2 normalized intensity.

“TACATTTTGCTCTGTTGTGTCAAAGGTCACGCCTAGGGAGATTAGAGTATCGGTCGA”: the binding signal turned out to be 7 log2 normalized intensity.

In the case of “CACAAATTGGAGAGCATCTTGGACTTGGGAGCCTAGGGAGATTAGAGTATCGGTCGA”, the binding signal turned out to be 3.16 log2 normalized intensity.

As to “TACCTGTGCAGATATTTAACCTTTGATCTGGCCTAGGGAGATTAGAGTATCGGTCGA”, the binding signal amounted to 8.15 log2 normalized intensity.

As for “CCTTTGGACTGTCCTTTGCTAGATTCTTTCGCCTAGGGAGATTAGAGTATCGGTCGA”, the binding signal was 2.13 log2 normalized intensity.

“CCTGACCTGCCCTTTGTCCCTCCTGCTAGTGCCTAGGGAGATTAGAGTATCGGTCGA”: the binding signal turned out to be 3.93 log2 normalized intensity.

For the sequence “TTTCATTCCACTGACTTGCAACCTTTGCCCGCCTAGGGAGATTAGAGTATCGGTCGA”, the binding signal was determined as 7.51 log2 normalized intensity.

In the case of “AGAGAGTTCTATGGGATGACCTTTGAGCAAGCCTAGGGAGATTAGAGTATCGGTCGA”, the binding signal stood at 7.89 log2 normalized intensity.

“TGTGCTAGATACTGGAGATATGTTGCTGGAGCCTAGGGAGATTAGAGTATCGGTCGA”: the binding signal amounted to 0.67 log2 normalized intensity.

Turning to “TTCTTCTGGTTCTGCAAGGCAACTGACCTTGCCTAGGGAGATTAGAGTATCGGTCGA”, the binding signal came out at 4.13 log2 normalized intensity.

Consider “CCCCCAAGGCATGGGACCTTTGCCCTTCTTGCCTAGGGAGATTAGAGTATCGGTCGA”, for which the binding signal was 6.71 log2 normalized intensity.

On to “TACTGGTTGAATGGACGGACAGGTAACGTAGCCTAGGGAGATTAGAGTATCGGTCGA”, for which the binding signal came out at 0.899 log2 normalized intensity.

With “ACATTTTTATCCTTTTTTGAAGGTTAAAGTGCCTAGGGAGATTAGAGTATCGGTCGA”, the binding signal was 3 log2 normalized intensity.
